Assay results from PubChem BioAssay (NCI).
Compounds without any hit were thinned out: in the full panel of roughly 83,000, 20% have a hit.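 Treatment: one concentration, 48 hours, 96-well format. Scoring: percent growth, with anything below 10 considered active.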 Values without a mark were called inactive. Active and inactive are the calls of the source.

How the values were obtained:
Experiment in all cases: NCI-60 one-dose screen, 48 h (100 = growth as untreated, 0 = no growth, -100 = all killed)
Details in all cases: 10 µM unless noted
SR leukemia = tested on: SR leukemia
RPMI-8226 leukemia = tested on: RPMI-8226 leukemia
OVCAR-8 ovarian = tested on: OVCAR-8 ovarian
OVCAR-5 ovarian = tested on: OVCAR-5 ovarian
OVCAR-4 ovarian = tested on: OVCAR-4 ovarian
SK-OV-3 ovarian = tested on: SK-OV-3 ovarian
IGROV1 ovarian = tested on: IGROV1 ovarian
OVCAR-3 ovarian = tested on: OVCAR-3 ovarian
HS 578T breast = tested on: HS 578T breast
NCI/ADR-RES ovarian = tested on: NCI/ADR-RES ovarian
T-47D breast = tested on: T-47D breast
BT-549 breast = tested on: BT-549 breast
MDA-MB-435 melanoma = tested on: MDA-MB-435 melanoma
SW-620 colon = tested on: SW-620 colon
MCF7 breast = tested on: MCF7 breast
HCT-116 colon = tested on: HCT-116 colon
HCC-2998 colon = tested on: HCC-2998 colon
KM12 colon = tested on: KM12 colon

Compound | growth (SR leukemia) | growth (RPMI-8226 leukemia) | growth (OVCAR-8 ovarian) | growth (OVCAR-5 ovarian) | growth (OVCAR-4 ovarian) | growth (SK-OV-3 ovarian) | growth (IGROV1 ovarian) | growth (OVCAR-3 ovarian) | growth (HS 578T breast) | growth (NCI/ADR-RES ovarian) | growth (T-47D breast) | growth (BT-549 breast) | growth (MDA-MB-435 melanoma) | growth (SW-620 colon) | growth (MCF7 breast) | growth (HCT-116 colon) | growth (HCC-2998 colon) | growth (KM12 colon)
O=C(CCCCCCN1CC(=O)N2[C@@H](c3ccc(Cl)cc3)c3[nH]c4ccccc4c3C[C@H]2C1=O)NO | 20.2% | 22.4% | 57.7% | 69.9% | 59.3% | 82.9% | 53.8% | 66.7% | 67.9% | 93% | 42.1% | 77.2% | 53.9% | 62.9% | 46.2% | 38.6% | 81.2% | 75.1%
N#Cc1c(-c2ccccc2)nc2c(c(-c3ccccc3)nn2-c2ccccc2)c1-c1ccc(N2CCOCC2)cc1 | 24.5% | 76% | 99% | 102% | 103% | 108% | 87.7% | 96% | 104% | 94.6% | 96.7% | 99.8% | 90.5% | 45.6% | 57.6% | 65.5% | 107% | 95.7%
COC(=O)C1=C(C)NC(C)=C(C(=O)OCC(C)C)C1c1ccccc1[N+](=O)[O-] (stereo not drawn) | 20.3% | 53.1% | 61.6% | 98.7% | 51.8% | 82.7% | 56.9% | 56.5% | 112% | 48.8% | 56.1% | 59.5% | 54.8% | 29.4% | 72.7% | 30.1% | – | 27.4%
Cn1cc(-c2csc(-c3cn(C(=O)OC(C)(C)C)c4ccccc34)n2)c2ccnc(Cl)c21 | 26% | 68.7% | 48.2% | 51.3% | 9.63% (active) | 71.3% | 69.5% | 61.3% | 66.1% | 60% | 29.1% | 84.2% | 78.8% | 56.2% | 33.3% | 30% | – | 50.4%
O=c1oc2c(cnc3ccccc32)cc1-c1cccs1 | 103% | 103% | 100% | 108% | 100% | 106% | 99.7% | 119% | 99% | 104% | 95.9% | 96.9% | 103% | 103% | 98.1% | 91.1% | 117% | 105%
O=C(CN1CCN(c2cc3c(cc2F)c(=O)c(C(=O)O)cn3C2CC2)CC1)N/N=C/c1ccncc1 | 107% | 93.2% | 97.5% | 98.2% | 98.9% | 102% | 108% | 96.9% | 101% | 107% | 96.8% | 95.7% | 97.5% | 97.4% | 92.4% | 104% | – | 101%
Cc1c(N2CN3C[C@H](C)N4CN(c5c(C)n(C)n(-c6ccccc6)c5=O)CN5C[C@@H](C)N(C2)C3C54)c(=O)n(-c2ccccc2)n1C (stereo partly drawn) | 38.1% | 96% | 104% | 106% | 103% | 99.2% | 102% | 100% | 95.9% | 97.2% | 105% | 113% | 105% | 103% | 94.9% | 96.9% | 106% | 104%
Nc1ncnc2c1c(-c1ccc(Oc3ccccc3)cc1)nn2CC1SSCC1O (stereo not drawn) | -16.2% (active) | 38% | 67.7% | 81.4% | 67.4% | 44.3% | 15.6% | 11.9% | 66.7% | 77.5% | 7.22% (active) | 82% | -0.185% (active) | 78.7% | 16% | 43.8% | 80.4% | 46.5%
Cc1[nH]c(C(=O)Nc2cccc(OC3CCNCC3)c2)c(Cl)c1Cl | 13.6% | 43.2% | 94.2% | 95.4% | 98.6% | 96.5% | 60.6% | 82.4% | 56.6% | 89.2% | 87.9% | 84.6% | 43% | 0.537% (active) | 47.4% | 46.2% | – | 57%
Cc1ccc(-c2nc(C(Cl)Cl)nc3cc(C)nn23)cc1 | 9.7% (active) | 33.4% | 14.7% | 2.16% (active) | -21.5% (active) | -12.7% (active) | 6.31% (active) | -24.3% (active) | -11.4% (active) | 6.39% (active) | 40.9% | 55.5% | 12% | -28.5% (active) | 20.6% | 6.95% (active) | -69.3% (active) | -9.44% (active)
COc1cccc2c(N=NC(=O)c3ccc(S(N)(=O)=O)cc3)c(O)[nH]c12 | 81.2% | 103% | 102% | 106% | 96.8% | 107% | 101% | 114% | 101% | 105% | 92.9% | 94.3% | 100% | 94.8% | 91.1% | 99.4% | – | 101%
Cc1cc(N2CCN(C)CC2)nc(NCc2cc(Nc3ccnc4cc(Cl)ccc34)ccc2F)n1 | -32% (active) | -29.6% (active) | 6.32% (active) | -3.76% (active) | 14.9% | 23% | 10.4% | -46.8% (active) | 11% | 18.7% | -56.1% (active) | 30.4% | -43.6% (active) | -18.6% (active) | -9.33% (active) | -45.3% (active) | – | 12.7%
CC[C@H](Nc1nc(N)nc(C)c1C#N)c1nc2cccc(NCCCCCC(=O)NO)c2c(=O)n1-c1ccccc1 | 67.9% | 62% | 68.5% | 44.2% | 76.1% | 53.1% | 9.52% (active) | 40.8% | 13.2% | 96.2% | 1.28% (active) | 39.4% | 64.1% | 68.3% | 31.5% | 71.3% | 87% | 80.3%
NC(=O)OCCn1cc(-c2nc(-c3c[nH]c4ncccc34)cs2)c2ccccc21 | 24.2% | 24.9% | 41.6% | 58.2% | 71.7% | 41.6% | 41.3% | 27.9% | 41.4% | 38.1% | 44.7% | 32.8% | -33.4% (active) | 8.68% (active) | 18.3% | 30.8% | 71.7% | 23%
c1ccc2cc(Cn3c[n+](Cc4ccc5ccccc5c4)c4ccccc43)ccc2c1 | -66.7% (active) | -53.6% (active) | -47.9% (active) | 22.3% | -14.9% (active) | -0.377% (active) | -42.4% (active) | -50.8% (active) | 3.56% (active) | 91.2% | -8.43% (active) | -82.7% (active) | -52.6% (active) | -3% (active) | -30.2% (active) | -90.6% (active) | – | -85.9% (active)
COc1ccc(/C=C/C(=O)c2ccc(Nc3nc(Nc4ccc(F)cc4)nc(Nc4ccc(Cl)cc4)n3)cc2)cc1 | -2.35% (active) | 58.5% | 97.1% | 111% | 98% | 122% | 81.2% | 113% | 101% | 92.4% | 67.3% | 116% | 97.3% | 104% | 72.2% | 91.8% | – | 166%
C#Cc1cccc(Nc2nc3ccc([N+](=O)[O-])cc3nc2Nc2cccc(C#C)c2)c1 | -22.1% (active) | -21.7% (active) | -23.3% (active) | -17.6% (active) | -43.7% (active) | -84.9% (active) | -29% (active) | -67.4% (active) | -19.1% (active) | -9.97% (active) | -36.1% (active) | -59.3% (active) | -78% (active) | -64.2% (active) | -12.6% (active) | -94.7% (active) | -80.8% (active) | -77.9% (active)
